Measurements taken from PubChem BioAssay AID1578 (Sanford-Burnham Center for Chemical Genomics, 2009).
Among all 290,000 compounds or so, about 3,000 (1%) were called active. The list comes from a sample in which actives are over-represented; it also holds similar structures and randomly drawn compounds. Values without a mark were called inactive. No stated cut-off is given here; in the data, active means inhibition mostly above about 36% (no sharp cut-off); inactive means mostly below about 34%.

Test: inhibition of NOD1-driven NF-kB reporter – cell-based, luminescence, uHTS, primary screen (AID 1578);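 further: HEK-293T reporter cells stimulated with the NOD1 agonist gamma-tri-DAP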
Settings: NOD1-driven NF-kB luciferase reporter cells, at 4 µM, active compounds read high

Compound | inhibition
CCN(CC)S(=O)(=O)c1cc([N+](=O)[O-])ccc1NNC(=O)Nc1ccccc1 | -23.4%
O=C(Nc1ccc(Cn2cccn2)cc1)c1ccc(COc2ccccc2Br)cc1 | 60.2%
CC1=NC(C)(C)Cc2ccccc21 | 1.3%
N#C/C(=C\C=C\c1ccccc1[N+](=O)[O-])C(=O)NCc1ccccc1 | 97.3% (active)
COc1ccc(C(=O)NCc2nnc(SCC(=O)N3CCCCC3)o2)cc1 | -32.2%
COc1ccc(C(=O)C/C(=C\C(=O)c2ccc(C)cc2)c2ccccc2)cc1 | 71.2% (active)
Cc1cccc(NC(=S)N/N=C(\c2ccccc2)C(C)C)c1 | -62.9%
CCNc1nc(NC(C)C)nc(Oc2ccc(OCCOc3ccc(C)cc3)nn2)n1 | -39.7%
O=C(Nc1cccc(Cl)c1)Nc1cccc(C(=O)O)c1 | -9.6%
CC(NS(=O)(=O)c1ccc2[nH]c(=O)c(=O)[nH]c2c1)C(=O)O (stereo not given) | -25.3%
O=C(O)c1cccc(N2C(=O)/C(=C/c3ccc([N+](=O)[O-])cc3)C=C2c2ccccc2)c1 | 55.4% (active)
Cc1n[nH]c(C)c1CCNCc1ccc(OCC(O)CN2CCCCC2)cc1 (stereo not given) | -21.7%
CC(C)(C)c1ccc(C(=O)Nc2ccc(Oc3cccnc3)nc2)cc1 | 29%
Nc1ccccc1Nc1cc(-c2ccccc2)nn1-c1ccccc1 | -20.6%
Fc1ccc(-n2ncc3c(SCc4cccnc4)ncnc32)cc1 | -6.1%
O=c1c2ccccc2cnn1CCOc1cccc(Br)c1 | -51.9%
Cc1cc(C2=NNC(=NC3CC3)SC2)c(C)n1-c1c(C)n(C)n(-c2ccccc2)c1=O | -12.6%
O=S(=O)(NC1CCCCC1)c1ccc(Br)s1 | -13.1%
COc1ccc(S(=O)(=O)N(C)CC(=O)N2CCCC2)cc1OC | -5.3%
Cc1cccc(CC(=O)OCn2nnc3ccccc3c2=O)c1 | -15.8%
Cc1csc(NC(=O)c2cn3ccccc3n2)n1 | 53.2% (active)
Cc1nnc(NC(=O)Nc2cccc(Cl)c2)s1 | -14.6%
CCOc1cc(/C=N/NC(=O)CSc2cccc3cccnc23)ccc1O | -32.2%
O=C(Nc1ccc(S(=O)(=O)N2CCCCC2)cc1)c1ccncc1 | 9.7%
Cc1ccc(C(O)c2nc3ccccc3n2C)cc1 (stereo not given) | -7.9%

Compound | inhibition
O=C(O)C(Cc1ccccc1)N1C(=O)/C(=C/c2ccccc2)SC1=S (stereo not given) | 40.1%
Cc1ccc(/C(O)=C2\C(=O)C(=O)N(C)C2c2ccc(Br)cc2)cc1 (stereo not given) | -22%
COc1cccc(CNC(=O)Cc2ccc(Br)cc2)c1 | -16.7%
O=C(N/N=C/c1ccc([N+](=O)[O-])cc1)c1cc2ccccc2o1 | 2.4%
O=C(NCc1ccco1)C(Cc1ccccc1)N1C(=O)C2C3C=CC(C3)C2C1=O (stereo not given) | 1.7%
COc1cc(/C=C/C(=O)OCC(=O)Nc2cc(C)c(C)cc2[N+](=O)[O-])ccc1O | -8.4%
CCOC(=O)c1ccc(N2C(=O)c3n[nH]c(C)c3C2c2cccnc2)cc1 (stereo not given) | 9.9%
CC1CCCN(c2ccc3nc4ccccc4c(=O)n3n2)C1 (stereo not given) | 28.3%
O=C(NCc1cn2ccccc2n1)c1ccccc1 | -22.2%
CC1(c2cccc([N+](=O)[O-])c2)CC(C)(C)N(C(=O)c2ccccc2)c2ccccc21 (stereo not given) | 82.6% (active)
CCOC(=O)C1CCN(C(=O)CCc2c(C)nc3ncnn3c2C)CC1 | 2.5%
CC(C)NC(=O)C(=O)NCCN1CCN(C(=O)c2ccc(C(C)(C)C)cc2)CC1 | -31.9%
CCCC(=O)NC(C)c1nc2ccccc2n1CC (stereo not given) | -18.7%
O=C(CN1CCSc2ccccc21)NCCCc1ccccc1 | -29.8%
O=C(CCl)Nc1cccc(Oc2cnccn2)c1 | 32.3% (active)
Oc1ccc(-c2nc3ccccc3s2)cc1 | -6.1%
O=C(Nc1cccc(O)c1)c1ccc([N+](=O)[O-])cc1Cl | -22.7%
Cc1ccc(C(=O)CSc2nc(C)cc(=O)[nH]2)cc1 | -3.4%
CC(C)OC(=O)c1cc2c(=O)[nH]c(C(Cl)(Cl)Cl)nc2o1 | -25.8%
O=[N+]([O-])c1cc2c(cc1/C=N/Nc1nc(Nc3ccccc3)nc(N3CCCCC3)n1)OCO2 | -23%
O=C1c2ccccc2C(=O)N1c1ncc(Cc2ccc(Cl)cc2)s1 | 25.4%
COc1ccccc1/C=C/c1ccc2cccc(O)c2n1 | -8.4%
O=C(O)CNC(=O)CCN1C(=O)c2ccccc2C1=O | -13.4%
COc1ccc(/C=C/c2n[nH]c(=O)c(C#N)c2C)cc1 | 84.3% (active)
CC(=C/c1ccc(C(C)C)cc1)/C=N/NC(=O)CSc1ccccn1 | -42.7%

Compound | inhibition
Cc1sc2ncnc(Sc3ccccc3C(=O)Nc3ccc(Br)cc3)c2c1C | 9.8%
COc1ccc(/C=N/Nc2ccc(C(=O)O)cc2)cc1Br | 50.9% (active)
O=C(NNC1=Nc2ccccc2SC1)c1ccc(Cl)cc1 | 78.1% (active)
CCCc1cc(=O)[nH]c(/N=C(\N)Nc2ccccc2)n1 | -6.1%
COC(=O)c1ccc(CC(=O)c2nc3ccccc3s2)cc1 | -21.3%
CCn1c(SCC(=O)N2CCCc3ccccc32)nc2ccccc2c1=O | -37.5%
O=C1C(C=Nc2ccccc2O)=C(O)c2ccccc21 | -64.5%
O=c1[nH]c(CSc2ncnc3sc(-c4ccccc4)cc23)nc2ccccc12 | 6.6%
CCCCNS(=O)(=O)c1ccc2nc(SCC(=O)c3ccc(C#N)cc3)[nH]c2c1 | -14.8%
C=CCOc1ccc2ccccc2c1CNCCCN1CCOCC1 | 10%
CCCC(C)NC(=O)/C=C/c1cccc([N+](=O)[O-])c1 (stereo not given) | -26.2%
COc1ccc2c(c1OC)C(=O)N(c1cccc(C(F)(F)F)c1)C2 | -67.5%
COc1ccccc1CNC(=O)c1ccoc1C | 47.6% (active)
Cc1nc2ccccc2c2oc(C(=O)NCc3ccc4c(c3)OCO4)cc12 | 38.5%
O=S(=O)(c1ccc(Cl)c(Cl)c1)c1snnc1-c1ccccc1 | 77.3% (active)
COc1cccc(C(=O)Nc2ccc3c(c2)CCCN3C(=O)c2cccs2)c1OC | 56.1% (active)
CCc1nc(SCC(=O)N2CCC(Cc3ccccc3)CC2)c2c(=O)n(C)c(=O)n(C)c2n1 | 34%
Cc1[nH]nc2c1C(c1ccc3c(c1)OCO3)C(C#N)=C(N)O2 (stereo not given) | -33.1%
Cc1ccc(NCc2cccnc2)c(Br)c1 | -14.3%
COc1ccc(NC(=O)CSc2ccc(-c3sc(C)nc3C)nn2)cc1OC | -3.5%
COc1ccc(C(=O)N(C)Cc2ccccc2)cc1Br | -39.1%
COc1ccc(C(=O)/C=C/Sc2nc3ccccc3o2)cc1 | 38.4% (active)
O=C(NNC1=C(C(=O)C(F)(F)F)CCC1)c1cccc(O)c1 | -26.1%
CCOc1cccc(C(=O)Nc2ccc(S(=O)(=O)Nc3cc(C)on3)cc2)c1 | -2%
Nc1cccc2c1C(=O)N(C(=O)/C=C/c1cccc(Br)c1)C2=O | 3.9%

Compound | inhibition
COc1cc(/C=N/n2nnnc2Nc2ccccc2)cc(OC)c1OC | -36.9%
CCc1cccc2c(C(=O)COC(=O)C3=NNC(=O)CC3)c[nH]c12 | -12.4%
CCC(=O)NC(=S)Nc1ccccc1C(=O)NC1CCCCC1 | -10.9%
CCn1c(SCC(=O)Nc2nc(-c3ccccc3)cs2)nnc1-c1ccccc1O | 12.7%
C/C(=N\O)c1ncc(C(F)(F)F)cc1Cl | -23.5%
Cc1cc(=O)[nH]c(N=N/C(=N/Nc2ccc(O)cc2)c2ccccc2)n1 | 105% (active)
O=C(N/N=C(\c1ccccc1)c1ccccn1)c1cccc([N+](=O)[O-])c1 | 103% (active)
Nc1nc(Nc2ccc(Cl)cc2)nc2ccccc12 | 24.4%
CCOC(=O)C1=C(Cc2ccc(OC)cc2)C(=O)c2ccccc2C1=O | 3.6%
O=C(NC1CCCC1)c1ccc(Cl)c(S(=O)(=O)N2CCCCC2)c1 | 10.6%
COC(=O)C1=C(CSc2nc3ccccc3s2)NC(=O)NC1c1ccc(F)cc1 (stereo not given) | -25.4%
CC(=O)CSc1ccc(-c2nc3cc(C)c(C)cc3[nH]2)cn1 | 58.4% (active)
c1ccc2c(c1)CCN(c1ncnc3nc[nH]c13)C2 | -40.8%
O=C(c1ccc(Cl)cc1)C1CCCN(Cc2ccc(Oc3ncccn3)cc2)C1 (stereo not given) | 19.6%
OC(CNc1ncnc2sccc12)c1ccccc1 (stereo not given) | -2.4%
COc1cccc2cc(C(=O)NCc3ccc(C)cc3)c(=N)oc12 | 18.3%
COc1ccc(OCCC(=O)OCC(=O)NC(=O)NC(C)(C)C)cc1 | 7%
N#CN=C(c1ccccc1)c1ccccc1 | -20.8%
Cc1ccc(C(=O)COC(=O)CN2C(=O)C3C4CC(C(Br)C4Br)C3C2=O)cc1 (stereo not given) | -29.5%
CCOc1c(Cl)cc(CNc2nnnn2C)cc1OC | -41.1%
CCCCc1nc2ccc(S(=O)(=O)O)cc2[nH]1 | 7.8%
O=c1nc(SCc2cccc(C(F)(F)F)c2)nc2ccccn12 | -17.7%
CCOc1ccc(NC(=O)CN(C)C(=O)CSC(C)C(=O)Nc2cc(C)on2)cc1OCC (stereo not given) | 44.5% (active)
O=C(N/N=C/c1c(F)cccc1Cl)C1CC1 | -15.7%
COC(=O)CSc1ncnc2c1cnn2Cc1ccccc1 | 13.7%
